“And” between values parts separate entries of the source, which are not always exact repeats. Equal entries are not always repeated. Records with an inconclusive call do not appear. Some structures have more than one record in an assay (separate samples or runs), and their calls can disagree. The source made the active and inactive calls. Unless noted, calls come from the whole dose curve; as a rule, active = well fitted curve in the direction sought with a large enough effect in the repeat runs; inconclusive = weak or mixed curves; inactive = no such curve, though single readings can be large; an effect the other way counts as inactive or inconclusive.
What was measured:
[1] = molecular target: Thyrotropin receptor (Homo sapiens) (UniProt P16473); assay: qHTS assay to identify small molecule agonists of the thyroid stimulating hormone receptor (TSHR) signaling pathway (AID 1224843; calls by dose curve; note: nearly all actives have a fitted effect of over 45% in size)
Thyrotropin receptor (Homo sapiens), sequence (P16473 whole entry, looked up): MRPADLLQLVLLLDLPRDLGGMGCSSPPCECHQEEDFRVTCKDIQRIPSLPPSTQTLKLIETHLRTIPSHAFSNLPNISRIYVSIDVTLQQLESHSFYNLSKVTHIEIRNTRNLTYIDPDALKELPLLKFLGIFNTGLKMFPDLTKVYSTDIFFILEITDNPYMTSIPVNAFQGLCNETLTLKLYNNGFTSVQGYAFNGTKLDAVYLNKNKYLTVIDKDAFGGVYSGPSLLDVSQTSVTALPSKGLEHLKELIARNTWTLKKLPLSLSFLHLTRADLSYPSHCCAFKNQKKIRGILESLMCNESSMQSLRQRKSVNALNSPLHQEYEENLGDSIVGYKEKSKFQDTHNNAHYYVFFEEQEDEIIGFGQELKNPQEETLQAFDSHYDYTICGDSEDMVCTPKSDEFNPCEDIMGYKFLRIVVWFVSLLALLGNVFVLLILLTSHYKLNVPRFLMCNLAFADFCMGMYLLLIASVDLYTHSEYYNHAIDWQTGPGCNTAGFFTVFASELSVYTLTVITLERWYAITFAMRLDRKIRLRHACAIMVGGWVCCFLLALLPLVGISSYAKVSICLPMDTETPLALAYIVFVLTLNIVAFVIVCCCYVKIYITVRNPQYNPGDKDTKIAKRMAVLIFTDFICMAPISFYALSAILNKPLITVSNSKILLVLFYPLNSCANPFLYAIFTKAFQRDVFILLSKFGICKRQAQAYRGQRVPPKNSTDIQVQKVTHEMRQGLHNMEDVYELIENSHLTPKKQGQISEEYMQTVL
How it was run: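 TSHR-HEK293 cells in agonist mode, 30 min room-temperature step, then cAMP measured by competitive HTRF (cAMP-d2 with anti-cAMP cryptate) after 1 h at room temperature. Tested at 15 concentrations in triplicate.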

[2] = qHTS assay to identify small molecule agonists of H2AX (AID 1224845; active = well fitted activation curve with a large enough effect in the signal ratio in the repeat runs, not every such curve was filed as active; the % refers to the signal ratio)
How it was run: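 Wild-type CHO-K1 cells, plated overnight, exposed 3hr at 37C to 15 concentrations (0.76% DMSO final). Lysed, then HTRF anti-pH2AX (S139) cryptate and anti-H2AX-d2 antibodies, 24 hr room temperature; 665/620 nm emission read.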

[3] = qHTS assay to identify small molecule agonists of H2AX - cell viability counter screen (AID 1224847; calls by dose curve; note: top concentration of the series differs between compounds; nearly all actives have a fitted effect of over 30% in size)
How it was run: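 After overnight plating of 1000 CHO-K1 cells per well, a 15-concentration compound series was applied for 3 hr at 37C. Luminescence from CellTiter-Glo, read following 30 min at room temperature, reflected cell viability.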

[4] = qHTS RealTime-Glo MT Cell Viability Assay in HepG2 cells - 24 hour (AID 1224867); note: nearly all actives have a fitted effect of over 50% in size
How it was run: (§1)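 Real-time, nonlytic viability: 600 HepG2 cells/well mixed with NanoLuc enzyme plus prosubstrate; 5 h settle, compound (DMSO) added by pintool; luminescence monitored over 40 h at 37 C.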

[5] = qHTS RealTime-Glo MT Cell Viability Assay in HEK293 cells - 32 hour (AID 1224868); note: top concentration of the series differs between compounds; nearly all actives have a fitted effect of over 50% in size
How it was run: (§2)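 Cells + reagent dispensed (600 cells/well, HEK293) → 5 h at 37 C/5% CO2 → 23 nL compound in DMSO pinned → 40 h at 37 C → luminescence read at 0, 8, 16, 24, 32, 40 h.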

[6] = A CellTox Green Cytotoxicity Assay to monitor cytotoxicity in HEK293 cells - 0 hour (AID 1224869); note: nearly all actives have a fitted effect of over 50% in size; note: potency is the fitted concentration of half-maximal effect
How it was run: (§3)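 Fluorescence intensity, read at 0, 8, 16, 24, 32 and 40 h of compound treatment, reflected dye binding to DNA of dead HEK293 cells; compounds (23 nL, DMSO) were added 5 h after plating cells with reagent.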

[7] = qHTS RealTime-Glo MT Cell Viability Assay in HepG2 cells - 40 hour (AID 1224870); note: nearly all actives have a fitted effect of over 50% in size
How it was run: (§4)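 HepG2 cells (600/well) mixed with RealTime-Glo MT reagent, settled 5 h at 37 C/5% CO2 before compound addition. Nonlytic NanoLuc luminescence from viable-cell prosubstrate reduction read repeatedly during 40 h treatment at 37 C.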

[8] = A CellTox Green Cytotoxicity Assay to monitor cytotoxicity in HEK293 cells - 40 hour (AID 1224871); note: nearly all actives have a fitted effect of over 45% in size; note: potency is the fitted concentration of half-maximal effect
How it was run: as §3

[9] = qHTS RealTime-Glo MT Cell Viability Assay in HEK293 cells - 16 hour (AID 1224872)
How it was run: as §2

[10] = qHTS RealTime-Glo MT Cell Viability Assay in HepG2 cells - 8 hour (AID 1224873); note: nearly all actives have a fitted effect of over 55% in size
How it was run: as §4

[11] = qHTS RealTime-Glo MT Cell Viability Assay in HEK293 cells - 40 hour (AID 1224874); conditions: RealTime-Glo luminescence; max response: stronger effect = lower value; note: nearly all actives have a fitted effect of over 50% in size
How it was run: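 Viable HEK293 cells reduce a cell-permeant prosubstrate; the product diffuses out and is consumed by NanoLuc in the medium to give light. Compounds went in after a 5 h incubation and plates were read over the treatment course.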

[12] = A CellTox Green Cytotoxicity Assay to monitor cytotoxicity in HEK293 cells - 24 hour (AID 1224875); note: nearly all actives have a fitted effect of over 45% in size; note: potency is the fitted concentration of half-maximal effect
How it was run: as §3

[13] = A CellTox Green Cytotoxicity Assay to monitor cytotoxicity in HepG2 cells - 16 hour (AID 1224876); note: nearly all actives have a fitted effect of over 45% in size; note: potency is the fitted concentration of half-maximal effect
How it was run: (§5)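 Using 1536-well format, dye-containing HepG2 suspension was seeded, allowed 5 h at 37 C/5% CO2, dosed by pintool with compounds, positive and negative controls, and imaged for fluorescence across 40 h.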

[14] = qHTS RealTime-Glo MT Cell Viability Assay in HepG2 cells - 32 hour (AID 1224877); note: nearly all actives have a fitted effect of over 55% in size
How it was run: as §1

[15] = A CellTox Green Cytotoxicity Assay to monitor cytotoxicity in HepG2 cells - 24 hour (AID 1224878); note: nearly all actives have a fitted effect of over 45% in size; note: potency is the fitted concentration of half-maximal effect
How it was run: as §5

[16] = A CellTox Green Cytotoxicity Assay to monitor cytotoxicity in HepG2 cells - 40 hour (AID 1224879); note: nearly all actives have a fitted effect of over 40% in size; note: potency is the fitted concentration of half-maximal effect
How it was run: as §5

[17] = qHTS assay to identify small molecule agonists of the hypoxia (HIF-1) signaling pathway - cell viability counter screen (AID 1224844; calls by dose curve; note: nearly all actives have a fitted effect of over 50% in size)
How it was run: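 Cells (HRE-bla ME-180, 2,000 per well) sat 5 hrs at 37C, got compound for 17 hrs, were read for CCF4-AM FRET, and were finally lysed with CellTiter-Glo for a 30 min room-temperature luminescence read.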

[18] = qHTS assay to identify small molecule agonists of the hypoxia (HIF-1) signaling pathway (AID 1224846; active = well fitted activation curve with a large enough effect in the signal ratio in the repeat runs, not every such curve was filed as active; the % refers to the signal ratio)
How it was run: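 A low-serum medium (0.5% dialyzed FBS) holding 2,000 HRE-bla ME-180 cells per well is preincubated for 5 hrs, dosed with compounds by pintool, and kept a further 17 hrs at 37C, 5% CO2 before CCF4-AM FRET detection of beta-lactamase.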

[19] = qHTS assay to identify small molecule antagonists of the estrogen related receptor (ERR) signaling pathway from Tox21 library (AID 1224848); note: nearly all actives have a fitted effect of over 50% in size; note: potency is the fitted concentration of half-maximal effect
How it was run: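 ERR reporter cell line (from NTP) seeded 2,000 cells/well, rested 6 h at 37 C/5% CO2, then pin-dosed with compounds in DMSO. After 18 h at 37 C, ONE-Glo added; luminescence read after 30 min at room temperature.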

[20] = qHTS assay to identify small molecule agonists of the estrogen related receptor (ERR) signaling pathway from Tox21 library (AID 1224849; calls by dose curve; note: potency is the fitted concentration of half-maximal effect; for all read-outs here: nearly all actives have a fitted effect of over 15% in size); conditions: ERR reporter cell line, ONE-Glo luciferase, 18 h; for activity change, positive = activation: at 92.4 µM (top of the series)
How it was run: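 Screening used an NTP-provided ERR luciferase cell line. Compounds in DMSO were added 6 h after seeding and left 18 h at 37 C before a 30 min ONE-Glo step and luminescence reading.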
% is set by controls: 0 for no effect and ±100 for the full control effect.

c1cc(OCC2CO2)ccc1Cc1ccc(OCC2CO2)cc1 (stereo not given)
inactive: Potency [1] | Potency [2] | Potency [3] | Potency [4] | Potency [5] | Potency [6] | Potency [7] | Potency [8] | Potency [9] | Potency [10] | max response [11] -28.4% | Potency [12] | Potency [13] | Potency [14] | Potency [15] | Potency [16]

Clc1nc(Cl)nc(Cl)n1
inactive: Potency [17] | Potency [2] | outcome [18] | Potency [3] | Potency [4] | Potency [5] | Potency [6] | Potency [7] | Potency [8] | Potency [9] | Potency [10] | max response [11] 10.8% and -11.8% | Potency [12] | Potency [13] | Potency [14] | Potency [15] | Potency [16]

Nc1ccc(Cl)cc1N
inactive and 40.4 µM (active): Potency [13]
inactive and 21.9 µM (active): Potency [15]
inactive: Potency [1] | Potency [2] | outcome [18] | Potency [3] | Potency [19] | Potency [4] | Potency [7] | Potency [10] | Potency [14]
active: Potency [20] 8.31 µM [activator] | activity change, positive = activation [20] 19.2% | Potency [6] 40 µM | Potency [8] 21.9 µM | Potency [12] 24.5 µM | Potency [16] 10.2 µM and 21.9 µM

CCOc1cc(Oc2ccc(C(F)(F)F)cc2Cl)ccc1[N+](=O)[O-]
inactive: Potency [17] | outcome [18] | Potency [3] | activity change, positive = activation [20] -29.7% and -19.5% | Potency [4] | Potency [6] | Potency [7] | Potency [8] | Potency [10] | max response [11] -24.7% | Potency [12] | Potency [13] | Potency [14] | Potency [15] | Potency [16]

NNC(=S)NN
active: Potency [19] 62.8 µM
inactive: Potency [1] | Potency [2] | Potency [3] | activity change, positive = activation [20] -65.9% and -38.7% | Potency [4] | Potency [5] | Potency [6] | Potency [7] | Potency [8] | Potency [9] | Potency [10] | max response [11] 7.14% and 10.3% | Potency [12] | Potency [14] | Potency [15] | Potency [16]

CCOc1cc(C=O)ccc1O
inactive: Potency [1] | Potency [17] | outcome [18] | Potency [3] | Potency [4] | Potency [5] | Potency [6] | Potency [8] | Potency [9] | Potency [10] | max response [11] 4.96% and 4.75% | Potency [12] | Potency [14] | Potency [15] | Potency [16]

CC(C)(c1cc(Cl)c(O)c(Cl)c1)c1cc(Cl)c(O)c(Cl)c1
inactive: Potency [1] | Potency [2] | Potency [3] | Potency [19] | activity change, positive = activation [20] -0.444% and -2.89% | Potency [4] | Potency [5] | Potency [6] | Potency [7] | Potency [8] | Potency [9] | Potency [10] | max response [11] -12.2% and -31.9% | Potency [12] | Potency [13] | Potency [14] | Potency [15] | Potency [16]

— PubChem BioAssay (Tox21)
